# Where “and” joins values, the source holds several entries; their conditions need not be identical. Identical values can stand only once. Counter-ions that a name gives are not always drawn. Among all 5,800 compounds or so, about 620 (11%) showed activity. For the sample, actives were picked, then their nearest neighbours and some compounds at random. Values without a mark were called inactive.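 Rule for the calls: active = score above a cut-off or among the top three wells of a plate; in these data no inactive exceeds 0.85.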
# System: primary human hepatic stellate cells (donor 1)
# Assay: scaled lipid accumulation score (0 = DMSO-like, 1 = nortriptyline-like); higher = stronger HSC inactivation (lipid re-accumulation), active = hit call of the paper
# Conditions: 48 h
# [1] = library stock concentration: 80 uM
# [2] = library stock concentration: 400 uM
# [3] = library stock concentration: 2 mM
# [4] = library stock concentration: 3.33 mM
# [5] = library stock concentration: 10 mM
# [6] = library stock concentration: 1 mM
structure (smiles),measurement,setting,value
NC(=O)c1ccc(N(C(N)=O)c2c(F)cccc2F)nc1-c1ccc(F)cc1F,scaled lipid accumulation score,[1],≤ -0.001
same,scaled lipid accumulation score,[2],≤ -0.001 and ≤ -0.005
same,scaled lipid accumulation score,[3],≤ -0.001 and 0.083
same,scaled lipid accumulation score,[4],≤ 0
same,scaled lipid accumulation score,[5],≤ 0 and 0.012 and ≤ -0.005
CCCCC[C@H](O)/C=C/[C@H]1[C@H](O)CC(=O)[C@@H]1C/C=C\CCCC(=O)NC(CO)CO [Prostaglandin E2 serinol amide],scaled lipid accumulation score,[6],≤ 0
CCN[C@@H]1C[C@H](N)[C@@H](O[C@H]2OC(CN)=CC[C@H]2N)[C@H](O)[C@H]1O[C@H]1OC[C@](C)(O)[C@H](NC)[C@H]1O [Netilmicin sulfate],scaled lipid accumulation score,library stock concentration: 3 mM,≤ 0
CC1=C(/C=C/C(C)=C\C=C\C(C)=C\C(=O)O)C(C)(C)CCC1 [9-cis Retinoic acid],scaled lipid accumulation score,[6],≤ -0.021
NC1C=CC=C(C(=O)O)C1 (stereo not drawn) [Gabaculine hydrochloride],scaled lipid accumulation score,[5],≤ 0
CCCCC[C@H](O)/C=C/C1=C(CCCCCCC(=O)O)C(=O)CC1 [Prostaglandin B1],scaled lipid accumulation score,[6],≤ 0 and ≤ -0.021
O=C(NC[C@H]1CN(c2ccc(N3CCOCC3=O)cc2)C(=O)O1)c1ccc(Cl)s1 [Rivaroxaban],scaled lipid accumulation score,[4],≤ 0
same,scaled lipid accumulation score,[5],≤ 0
Cc1ccccc1N=Nc1ccc(NC(=O)c2ccnn2C)c(C)c1,scaled lipid accumulation score,[5],≤ -0.006
"Cc1[nH]c(/C=C2\C(=O)Nc3ccccc32)c(C)c1CCC(=O)O [SU-6668 (TSU-68, Orantinib) (2 mM)]",scaled lipid accumulation score,[3],0.047
CCN(CC)CCNC(=O)c1c(C)[nH]c(/C=C2\C(=O)Nc3ccc(F)cc32)c1C.O=C(O)C[C@H](O)C(=O)O [Sunitinib malate],scaled lipid accumulation score,[3],0.997 (active)
CCN(CC)CCNC(=O)c1c(C)[nH]c(/C=C2\C(=O)Nc3ccc(F)cc32)c1C.O=C(O)C[C@H](O)C(=O)O,scaled lipid accumulation score,[3],1.66 (active)
"Cc1[nH]c(/C=C2\C(=O)Nc3ccccc32)c(C)c1CCC(=O)O [SU-6668 (TSU-68, Orantinib) (0.4 mM)]",scaled lipid accumulation score,[2],0.175
CCOC(=O)c1c(C)[nH]c(/C=C2\C(=O)Nc3ccccc32)c1C [VEGF Receptor 2 Kinase Inhibitor I],scaled lipid accumulation score,[4],≤ 0
CCN(CC)CCNC(=O)c1c(C)[nH]c(/C=C2\C(=O)Nc3ccc(F)cc32)c1C,scaled lipid accumulation score,[2],0.189
same,scaled lipid accumulation score,[5],0.43
CCN(CC)CCNC(=O)c1c(C)[nH]c(/C=C2\C(=O)Nc3ccc(F)cc32)c1C [Sunitinib malate],scaled lipid accumulation score,[1],≤ -0.009
same,scaled lipid accumulation score,[2],≤ -0.009
same,scaled lipid accumulation score,[5],≤ -0.07 and 0.421
Cc1[nH]c(/C=C2\C(=O)Nc3ccccc32)c(C)c1CCC(=O)O,scaled lipid accumulation score,[5],0.019
"Cc1[nH]c(/C=C2\C(=O)Nc3ccccc32)c(C)c1CCC(=O)O [SU-6668 (TSU-68, Orantinib) (10 mM)]",scaled lipid accumulation score,[5],0.012
CCN(CC)CCNC(=O)c1c(C)[nH]c(/C=C2\C(=O)Nc3ccc(F)cc32)c1C [Sunitinib Malate],scaled lipid accumulation score,[4],0.775
same,scaled lipid accumulation score,[5],0.432
"Cc1[nH]c(/C=C2\C(=O)Nc3ccccc32)c(C)c1CCC(=O)O [TSU-68 (SU6668, Orantinib)]",scaled lipid accumulation score,[4],≤ 0
same,scaled lipid accumulation score,[5],≤ 0
CCN(CC)CCNC(=O)c1c(C)[nH]c(/C=C2\C(=O)Nc3ccc(Cl)cc32)c1C,scaled lipid accumulation score,[4],0.556
CCC=CCC=CCC=CCC=CCCCCCCC(=O)O [.omega.-3 Arachidonic Acid],scaled lipid accumulation score,[6],≤ 0
CCN(CC)CCN(Cc1ccc(-c2ccc(C(F)(F)F)cc2)cc1)C(=O)Cn1c(SCc2ccc(F)cc2)nc(=O)c2c1CCC2,scaled lipid accumulation score,[4],0.746
same,scaled lipid accumulation score,[5],0.058
COc1ccc(-c2coc3cc(O)ccc3c2=O)cc1 [Formononetin],scaled lipid accumulation score,[4],≤ 0
same,scaled lipid accumulation score,[5],≤ 0 and ≤ -0.027
Nc1ccc2cn[nH]c2c1,scaled lipid accumulation score,[5],≤ 0
CC(C)(CO)[C@@H](O)C(=O)NCCC(=O)NCCSSCCNC(=O)CCNC(=O)[C@H](O)C(C)(C)CO,scaled lipid accumulation score,[5],≤ 0
COC(=O)C1=C(C)NC(C)=C(C(=O)OCCCN2CCC(c3ccccc3)(c3ccccc3)CC2)[C@H]1c1cccc([N+](=O)[O-])c1 [(S)-(+)-Niguldipine hydrochloride],scaled lipid accumulation score,[5],≤ -0.006
COC(=O)C1=C(C)NC(C)=C(C(=O)OCCCN2CCC(c3ccccc3)(c3ccccc3)CC2)[C@H]1c1cccc([N+](=O)[O-])c1 [Niguldipine],scaled lipid accumulation score,library stock concentration: 7.7 mM,≤ -0.021
N#Cc1ccc2[nH]cc(CCCCN3CCN(c4ccc5oc(C(N)=O)cc5c4)CC3)c2c1 [Vilazodone HCl],scaled lipid accumulation score,[4],0.512
Cl.N#Cc1ccc2[nH]cc(CCCCN3CCN(c4ccc5oc(C(N)=O)cc5c4)CC3)c2c1 [Vilazodone HCl],scaled lipid accumulation score,[5],1.1 (active)
Cc1c(C(=O)N(C)C2CCCCC2)sc2nc3ccc(N)cc3n12,scaled lipid accumulation score,[5],0.01
O=C(Nc1ccc2[nH]nc(-c3ccncc3)c2c1)[C@@H]1CCN(CC(=O)N2CCN(c3ccc(-c4ncccn4)cc3)CC2)C1 [listing 1 of 2 here],scaled lipid accumulation score,[5],0.909 (active)
O=C(Nc1ccc2[nH]nc(-c3ccncc3)c2c1)[C@@H]1CCN(CC(=O)N2CCN(c3ccc(-c4ncccn4)cc3)CC2)C1 [listing 2 of 2 here],scaled lipid accumulation score,[1],≤ -0.001
same,scaled lipid accumulation score,[2],≤ -0.001
same,scaled lipid accumulation score,[3],≤ -0.001
O=C(Nc1ccc2[nH]ncc2c1)C1CCC1 [Rhodblock 6],scaled lipid accumulation score,[5],0.092
O=C(OC[C@H]1O[C@@H](OC(=O)c2cc(O)c(O)c(OC(=O)c3cc(O)c(O)c(O)c3)c2)[C@H](OC(=O)c2cc(O)c(O)c(OC(=O)c3cc(O)c(O)c(O)c3)c2)[C@@H](OC(=O)c2cc(O)c(O)c(OC(=O)c3cc(O)c(O)c(O)c3)c2)[C@@H]1OC(=O)c1cc(O)c(O)c(OC(=O)c2cc(O)c(O)c(O)c2)c1)c1cc(O)c(O)c(OC(=O)c2cc(O)c(O)c(O)c2)c1 [Tannic acid],scaled lipid accumulation score,[5],≤ -0.027
